Screens as filed in PubChem BioAssay.
Pf apPOL block = Pf-apPOL inhibitors, biochemical, fluorescence; Recombinant Pf-apPOL, molecular beacon fluorescence, 1.5 h; 210,000 tested, 0.25% active; inhibition, % at 10 µM; Plasmodium falciparum apicoplast DNA polymerase (apPOL)
mHTT CaM bind = mutant huntingtin-calmodulin interaction inhibitors – biochemical, AlphaScreen, primary screen. P42858. AlphaScreen His-mHTT/GST-CaM binding, luminescence. inhibition, % at 15 µM. 190,000 tested, 3.6% active. AID 1671202, 2021;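 further: 0% = both proteins with DMSO and 100% = one protein alone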
Target sequence (P42858 whole entry, looked up, stated change not applied): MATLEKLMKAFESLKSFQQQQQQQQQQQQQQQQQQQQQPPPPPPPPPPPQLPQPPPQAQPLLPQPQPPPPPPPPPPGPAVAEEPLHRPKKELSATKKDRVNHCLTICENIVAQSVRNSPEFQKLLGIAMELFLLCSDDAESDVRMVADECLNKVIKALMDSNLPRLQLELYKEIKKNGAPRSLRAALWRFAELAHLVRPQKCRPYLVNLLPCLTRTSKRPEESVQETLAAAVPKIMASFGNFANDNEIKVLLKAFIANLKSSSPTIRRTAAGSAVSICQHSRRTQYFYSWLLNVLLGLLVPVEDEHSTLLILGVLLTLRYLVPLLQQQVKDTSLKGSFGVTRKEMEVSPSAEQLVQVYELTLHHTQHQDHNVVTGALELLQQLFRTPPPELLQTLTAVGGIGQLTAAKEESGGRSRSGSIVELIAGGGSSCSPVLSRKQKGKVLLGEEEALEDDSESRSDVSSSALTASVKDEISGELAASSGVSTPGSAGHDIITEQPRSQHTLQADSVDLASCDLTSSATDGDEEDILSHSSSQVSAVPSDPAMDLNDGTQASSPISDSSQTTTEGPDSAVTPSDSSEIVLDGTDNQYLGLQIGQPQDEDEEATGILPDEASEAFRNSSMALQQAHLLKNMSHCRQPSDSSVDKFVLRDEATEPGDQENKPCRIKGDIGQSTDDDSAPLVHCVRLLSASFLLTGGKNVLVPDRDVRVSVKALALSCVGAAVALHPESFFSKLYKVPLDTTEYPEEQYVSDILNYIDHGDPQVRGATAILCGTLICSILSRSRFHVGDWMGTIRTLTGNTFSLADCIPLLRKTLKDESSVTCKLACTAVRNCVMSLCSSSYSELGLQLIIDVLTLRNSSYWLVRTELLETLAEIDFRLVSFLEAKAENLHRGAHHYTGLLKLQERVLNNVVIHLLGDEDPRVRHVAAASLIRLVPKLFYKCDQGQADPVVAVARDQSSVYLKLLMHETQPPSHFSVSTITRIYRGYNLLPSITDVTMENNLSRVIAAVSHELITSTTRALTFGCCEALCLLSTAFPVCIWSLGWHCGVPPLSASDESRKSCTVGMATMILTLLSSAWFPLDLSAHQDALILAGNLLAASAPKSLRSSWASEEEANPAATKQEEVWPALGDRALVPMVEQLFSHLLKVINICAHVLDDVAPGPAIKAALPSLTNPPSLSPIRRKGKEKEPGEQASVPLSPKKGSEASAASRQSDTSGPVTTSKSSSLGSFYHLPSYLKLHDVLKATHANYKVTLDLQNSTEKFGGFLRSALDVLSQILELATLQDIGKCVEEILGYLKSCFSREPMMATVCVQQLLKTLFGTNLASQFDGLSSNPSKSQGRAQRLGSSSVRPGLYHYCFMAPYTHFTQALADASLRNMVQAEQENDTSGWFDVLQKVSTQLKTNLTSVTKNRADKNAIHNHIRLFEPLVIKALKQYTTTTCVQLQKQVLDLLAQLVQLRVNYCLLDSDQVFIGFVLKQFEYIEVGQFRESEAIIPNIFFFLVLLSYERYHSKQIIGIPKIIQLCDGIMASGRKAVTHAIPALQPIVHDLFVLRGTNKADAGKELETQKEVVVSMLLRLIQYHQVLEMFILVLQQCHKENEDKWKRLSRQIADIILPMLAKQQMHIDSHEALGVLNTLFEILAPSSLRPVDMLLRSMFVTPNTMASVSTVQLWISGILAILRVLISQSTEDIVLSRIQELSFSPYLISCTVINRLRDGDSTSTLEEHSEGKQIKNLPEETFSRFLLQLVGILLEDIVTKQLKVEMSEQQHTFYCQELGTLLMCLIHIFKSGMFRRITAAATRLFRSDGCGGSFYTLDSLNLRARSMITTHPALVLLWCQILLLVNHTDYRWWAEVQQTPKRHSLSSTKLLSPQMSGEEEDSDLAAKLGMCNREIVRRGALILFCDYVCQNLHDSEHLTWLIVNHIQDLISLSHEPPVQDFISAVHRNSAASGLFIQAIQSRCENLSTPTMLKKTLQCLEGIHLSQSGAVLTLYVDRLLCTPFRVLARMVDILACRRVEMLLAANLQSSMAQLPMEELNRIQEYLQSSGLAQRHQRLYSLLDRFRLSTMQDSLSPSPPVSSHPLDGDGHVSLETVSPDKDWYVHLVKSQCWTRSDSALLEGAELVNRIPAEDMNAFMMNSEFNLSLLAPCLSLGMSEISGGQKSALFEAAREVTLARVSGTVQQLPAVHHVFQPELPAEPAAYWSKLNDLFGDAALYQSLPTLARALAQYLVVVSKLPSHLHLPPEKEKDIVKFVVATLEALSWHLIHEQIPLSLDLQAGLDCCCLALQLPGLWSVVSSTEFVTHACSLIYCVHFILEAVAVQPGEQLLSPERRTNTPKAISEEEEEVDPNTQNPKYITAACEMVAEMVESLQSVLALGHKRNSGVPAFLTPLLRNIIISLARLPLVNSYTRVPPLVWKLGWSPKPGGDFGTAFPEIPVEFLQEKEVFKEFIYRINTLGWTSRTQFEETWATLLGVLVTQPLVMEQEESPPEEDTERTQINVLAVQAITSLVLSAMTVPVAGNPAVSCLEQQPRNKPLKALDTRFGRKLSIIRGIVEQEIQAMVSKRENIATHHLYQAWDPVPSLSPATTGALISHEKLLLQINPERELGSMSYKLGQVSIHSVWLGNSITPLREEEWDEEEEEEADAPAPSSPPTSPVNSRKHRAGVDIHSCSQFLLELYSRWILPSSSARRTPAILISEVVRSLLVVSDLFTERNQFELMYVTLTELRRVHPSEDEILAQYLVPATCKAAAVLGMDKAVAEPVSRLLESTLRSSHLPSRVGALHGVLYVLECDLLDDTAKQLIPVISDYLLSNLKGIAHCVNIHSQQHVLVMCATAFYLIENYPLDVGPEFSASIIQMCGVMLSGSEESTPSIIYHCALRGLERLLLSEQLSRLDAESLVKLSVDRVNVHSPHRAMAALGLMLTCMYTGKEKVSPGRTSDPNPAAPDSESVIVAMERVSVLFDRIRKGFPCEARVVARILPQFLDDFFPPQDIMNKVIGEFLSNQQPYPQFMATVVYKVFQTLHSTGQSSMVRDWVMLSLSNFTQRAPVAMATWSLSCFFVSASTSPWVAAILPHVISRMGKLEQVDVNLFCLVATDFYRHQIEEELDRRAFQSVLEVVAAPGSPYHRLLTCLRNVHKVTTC
* marks the source's active call; other numbers are inactive results; i = inactive; / = no result given; ! = not confirmed by another sample. Many of the other results were omitted from the sample, so hits are more common in it than they were. No stated cut-off is given here; in the data, active means inhibition above about 50%; inactive means the rest.

SMILES	Pf apPOL block	mHTT CaM bind
O=C1[C@H](Cc2ccccc2)NC/C=C\C[C@@H](c2ccco2)N1Cc1ccccc1	-2.4	43.1
O=C(Nc1ccc(S(=O)(=O)Nc2nccs2)cc1)C(Cl)Cl	-5.8	7.4
COc1ccc(C)cc1-n1cnc2cc(C(=O)NC3CCCCC3C)ccc21 (stereo not drawn)	-2.4	66.0*
Cc1ccccc1-n1nc2c(c1NC(=O)CC1CCCCC1)CS(=O)(=O)C2	-4.3	7.0
Cc1n[nH]c(C)c1S(=O)(=O)N1CCc2c(c(-c3nc(-c4ccccc4)no3)nn2C)C1	-2.2	52.6*
COc1cc(C)c(S(=O)(=O)n2cnc3cc(C)c(C)cc32)cc1C	-2.8	67.0*
O=C(c1n[nH]c2c1CCCC2)N1CCn2cnnc2C1	-3.9	-3.8
NC(=O)CSc1cccc2cccnc12	-2.8	82.8*
O=C(N1C2CCC1COC2)C12CC3CC(CC(C3)C1)C2	-2.3	0.1
CCSc1nnc2c(n1)OC(c1ccccc1OC)N(C(C)=O)c1ccccc1-2 (stereo not drawn)	5.1	14.0
CC(=O)NC1=NN(C(C)=O)C2(S1)C(=O)N(C(C)=O)c1ccccc12 (stereo not drawn)	-3.4	5.0
CC(C)C(=O)N1CCC(Cc2nnc(-c3ccccc3)o2)CC1	-2.0	0.3
N#CC1=C(N)Oc2n[nH]c(-c3ccccn3)c2C1c1ccco1 (stereo not drawn)	-0.2	91.0*
COc1ccc2c(c1)c(CC(=O)NCc1cccnc1)c(C)n2C(=O)c1ccc(Cl)cc1	-3.7	58.0*
COc1ccc(-c2nnc(-c3cccc([N+](=O)[O-])c3)o2)cc1	6.1	-13.1
Cc1ccc(CN2CCN(C3CCN(C(=O)NC(C)C)CC3)C2=O)cc1	0.1	-0.1
Cc1cc2n(n1)CCC(=O)N2CCCC(=O)N1CCN(c2cc(Cl)ccc2C)CC1	-5.5	83.9*
O=C(CSC1=NCCS1)NCCSCc1ccco1	-3.4	/
O=C1C(=O)N(Cc2ccc(Cl)c(Cl)c2)c2ccc(Br)cc21	2.4	100.0*
Cc1ccccc1-n1nc(C(=O)NC(C)C)nc1C	3.3	-4.2
O=C(O)c1cc(NS(=O)(=O)c2ccc(Cl)cc2)cc(C(=O)O)c1	71.4*	-2.8
COc1ccc(/C=C/C(=O)Nc2ccc3nc(N4CCN(C)CC4)cc(C)c3c2)cc1OC	-2.4	51.0*
Cc1nc(-c2nnc(NC(=O)c3cc(Cl)cc(Cl)c3)o2)cs1	8.9	30.8
Cc1ccc(-c2noc(-c3cccnc3N3CCC(C(=O)NCC4CC4)CC3)n2)cc1	-2.4	-10.2
CCCc1cc(=O)n2[nH]c(Cc3ccccc3)c(-c3ccccc3OC)c2n1	1.9	0.1
SMILES	Pf apPOL block	mHTT CaM bind
COc1ccccc1CCNC(=O)c1n[nH]c2ccccc12	-1.6	-16.5
Cc1cc(C)c(C)c(S(=O)(=O)N2CCC(c3noc(-c4ccccc4)n3)CC2)c1C	-4.2	-4.9
COc1cccc(C2CC(=O)Nc3n[nH]c(-c4ccccc4)c32)c1 (stereo not drawn)	0.8	12.9
O=c1oc2ccc(Cl)cc2n1CNc1ccccc1F	63.1*	3.0
O=C1/C(=C/c2c[nH]c3ccccc23)Sc2ccccc21	-5.0	13.0
CC(=O)Nc1cccc(-c2csc(Nc3ccc(C(=O)O)cc3)n2)c1	-9.9	9.4
O=C(c1ccco1)N1CCCC(c2ccnc(Nc3ccccc3)n2)C1 (stereo not drawn)	-3.6	21.9
N#Cc1nc(-c2cccs2)oc1N1CCN(C(=O)c2ccco2)CC1	-2.2	-2.2
COc1ccc(OC)c(/C=C2\C=C(c3cc(OC)ccc3OC)OC2=O)c1	-7.7	12.0
O=C(O)c1ccccc1C(=O)c1ccc(NC2CCCCC2)c([N+](=O)[O-])c1	3.5	16.5
Cc1cc(C2CCCN2C(=O)C(C)C)on1 (stereo not drawn)	0.3	-4.3
COCCC(=O)N1CCc2c(c(-c3nc(Cc4ccccc4)no3)nn2C)C1	-4.0	-1.9
Cc1ccccc1C(=O)NC(C)C(=O)N1CCCc2ccccc21 (stereo not drawn)	0.6	-3.7
O=C1CCN(Cc2ccccc2)CCN1[C@H](COc1ccccc1)c1ccccc1	-3.6	84.8*
CC1=C(C(=O)Nc2ccccc2)C(c2ccc(F)cc2)n2c(s/c(=C\c3ccc(C)o3)c2=O)=N1 (stereo not drawn)	-4.4	66.0*
Cc1ccc(NS(=O)(=O)c2cc3n(c2)CCCN(C)C3=O)c(F)c1	0.2	1.1
Cc1cc(C)[n+]2c(c1C#N)SCC2C(Br)c1ccccc1 (stereo not drawn)	-8.7	19.0
O=S(=O)(NCCCCCc1nc2ccccc2[nH]1)c1ccc(Cl)c(Cl)c1	-4.1	66.0*
COc1ccccc1/C=c1\sc2nc(=O)c(Cc3ccccc3)nn2c1=O	-0.6	2.0
O=C1C(=O)N(Cc2ccc(Cl)cc2)c2ccc(Cl)cc21	-7.0	77.7*!
CCNC(=O)c1cc2c(=O)n3ccccc3nc2n(Cc2ccco2)c1=N	15.5	18.0
Brc1ccccc1-c1nnc2n1N=C(c1ccccc1)CS2	-3.6	31.0
